Out of some 150,000 compounds screened, about 540 (0.36%) showed an effect of 50% or more. Many of the other results were omitted from the sample, so strong results are more common in it than they were.
system: Plasmodium falciparum; test: Primary screen in NF54 nanoGlo assay, in single point, at 2uM, 72h; a lower Z score goes with more inhibition; format: functional, Erythrocyte; conditions: timepoint 72 hour

Row | Compound | % Inhibition [%] | Z score
1 | COc1ccc2[nH]c(CN3CCC[C@H](N4CCN(c5ccccc5)CC4)C3)c(C)c2c1 | -4 | 0.66
2 | C[C@@H](c1cccc(-c2nc3cc(C#N)ccc3[nH]2)c1)N(C)C | 27 | -4.6
3 | Cc1csc(=O)n1Cc1nnc(C(C)C)o1 | -8 | 1.5
4 | Cc1cnccc1NCCNCc1nc2ccccc2[nH]1 | -2 | 0.37
5 | Cc1cnccc1NCCNCc1ccc(OC(C)C)c(Cl)c1 | 79 | -17.03
6 | CCN1CCN([C@H]2CCN(c3nccc4nccnc34)C2)CC1 | 2 | -0.37
7 | CCN1CCN([C@H]2CCN(c3ccnc4ccncc34)C2)CC1 | 96 | -14.59
8 | CCN(C)CC(O)CN1CCC(Oc2cccnc2N2CCCC2)C1 (stereo not given) | -5 | 1.05
9 | COc1ccc2nc(C)cc(NCc3cccc(NC(=O)c4ccco4)c3)c2c1 | 93 | -18.52
10 | CN(C)Cc1cccc(CCNCc2csc(-c3ccc(C(F)(F)F)cc3)n2)c1 | 51 | -11.09
11 | CN1CC(=O)N2C[C@@H](NC(=O)c3cccc(-c4ccc(N)nc4)c3)C[C@H]2C1=O | -16 | 2.42
12 | Cc1n[nH]nc1C(=O)Nc1ccc2[nH]c(-c3cccc(F)c3)nc2c1 | 1 | -0.2
13 | Cc1ccc2nc(-c3cccc(NC(=O)c4ccc(OC(F)(F)F)c(Cl)c4)c3)[nH]c2n1 | 57 | -12.27
14 | CNC(=O)[C@@H]1CC2(CCN(CC3CCCCC3)CC2)CN1c1ccc(C#N)c(C(F)(F)F)c1 | -15 | 2.59
15 | N#Cc1ccc(N2C[C@H](COCC3CC3)C3(CCN(Cc4cccc(O)c4)CC3)C2)cc1C(F)(F)F | 82 | -14.34

Source: ChEMBL document CHEMBL5308541, “MAIP: An Open-Source Tool to Enrich High-Throughput Screening Output and Identify Novel, Druglike Molecules with Antimalarial Activity” (ACS Med Chem Lett, 2023)
